Screening data from PubChem.
Shown are actives, neighbours in structure and some others; about 3.1% of the full set was active somewhere.
NadD inh – inhibitors of S. aureus NadD, primary screen, biochemical, colorimetric, uHTS; hit rate 0.78% among 360,000; purified NadD enzyme, colorimetric absorbance read-out; inhibition, % at 20 µM; Nicotinate-nucleotide adenylyltransferase NadD (Staphylococcus aureus N315); AID 602399, 2012; in the data active = inhibition above about 26%
ATG4B inhibitor – ATG4B protease inhibitors, primary screen, biochemical, fluorescence, uHTS; Cysteine protease ATG4B (Homo sapiens), Q9Y4P1; ATG4B cleavage of LC3-PLA2, NBD-HPC fluorescence, 1 h; inhibition, % at 8.33 µM; hit rate 0.51% among 340,000; AID 504462, 2011; in the data active = inhibition above about 40%
Target sequence (Q9Y4P1 whole entry, looked up): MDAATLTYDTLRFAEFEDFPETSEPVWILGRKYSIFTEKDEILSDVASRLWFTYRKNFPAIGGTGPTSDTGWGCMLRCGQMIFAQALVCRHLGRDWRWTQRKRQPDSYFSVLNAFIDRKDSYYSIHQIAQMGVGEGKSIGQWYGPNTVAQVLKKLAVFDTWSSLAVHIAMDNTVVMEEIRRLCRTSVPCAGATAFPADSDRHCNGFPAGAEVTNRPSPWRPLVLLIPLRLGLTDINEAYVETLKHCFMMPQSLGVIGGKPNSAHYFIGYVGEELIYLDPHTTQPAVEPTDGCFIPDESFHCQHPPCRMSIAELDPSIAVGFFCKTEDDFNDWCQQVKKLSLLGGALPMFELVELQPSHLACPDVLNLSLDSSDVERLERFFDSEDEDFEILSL
Calb FLC – C. albicans growth inhibition with fluconazole, primary screen, CaCi-2 strain, Alamar Blue fluorescence. growth inhibition, % (concentration not given with the values). hit rate 0.57% among 300,000. C. albicans CaCi-2 (fluconazole-resistant clinical isolate) + fluconazole, 48 h;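 active = growth inhibition above about 58% in most replicates, limit read from the data, passing the limit was not always enough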;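 note: all wells also contain fluconazole at 8 µg/ml as a sub-toxic cotreatment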
SUMO Mot1 rescue – yeast Mot1-301 growth rescue at high temperature, primary screen, SUMOylation pathway inhibitor project, S. cerevisiae, ATP luminescence, 38.5C | hit rate 1% among 320,000 | AID 2716, 2010 | growth rescue, % at 18.8 µM | S. cerevisiae Mot1-301 growth rescue; percent above DMSO median, 100 means doubled;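 active = every valid replicate shows activation above 250% relative to neutral control wells; inactive = the rest, any valid replicate at or below 250%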
FAS-TE inh – FAS thioesterase domain inhibitors, primary screen, biochemical, fluorescence intensity, uHTS. recombinant FAS-TE, OMFH fluorogenic substrate, fluorescence endpoint. inhibition, % at 15 µM. hit rate 0.67% among 360,000. AID 602261, 2012;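 active = compounds whose normalised, plate-corrected inhibition of enzyme fluorescence in the single-dose primary screen is 50% or more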
FAS-TE inh conf – FAS thioesterase domain inhibitors, confirmation, biochemical, fluorescence intensity, single concentration; shares compounds with FAS-TE inh; recombinant FAS-TE, OMFH fluorogenic substrate; inhibition, % at 15 µM; hit rate 45% among 2,300;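 active = compounds inhibiting the enzyme by at least 50% at 15 µM in any one of the replicates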
Hits are given with their value; . = inactive; / = no result given.

SMILES | NadD inh | ATG4B inhibitor | Calb FLC | SUMO Mot1 rescue | FAS-TE inh | FAS-TE inh conf
CCC(=O)c1ccc(OCC(O)CNC2CCCC2)cc1 (stereo not given) | . | . | . | . | . | /
Cc1csc(SCC(=O)NC(=O)NC2CCCC2)n1 | . | . | . | . | . | /
COc1ccccc1N(C)S(=O)(=O)c1ccc(C(=O)OCC(=O)c2c[nH]c3ccccc23)cc1 | . | . | . | . | . | /
Cc1ccc(NC(=O)C2CCCN(c3ncnc4c3nc3n4CCCCC3)C2)cc1Cl (stereo not given) | . | . | . | . | . | /
COc1ccc(N2C(=O)C3ON(C4SC(=S)N(C)C4(C)C)C(c4ccc(Cl)cc4)C3C2=O)cc1 (stereo not given) | . | . | . | . | 71 | .
CCS(=O)(=O)c1ccc2oc(Nc3ccc(C(C)(C)C)cc3)nc2c1 | . | . | . | . | 76 | 52
COc1ccc(-c2cc3nc4c(c(N5CCC6(CC5)OCCO6)n3n2)CCC4)cc1 | . | . | . | . | 51 | .
Cc1ccc(S(=O)(=O)NN=C2CCC(C(C)(C)C)CC2)cc1[N+](=O)[O-] (stereo not given) | . | . | . | . | 67 | 47
CC(=O)c1cccc(NC(=S)NC(=O)c2cncc(Br)c2)c1 | . | . | . | . | . | /
CCN(CC)C(=O)/C(=C/c1cn(S(=O)(=O)N(C)C)c2ccccc12)NC(=O)c1ccc(OC)cc1 | . | . | . | . | . | /
CC1CC(C)CN(C(=O)COC(=O)c2cc([N+](=O)[O-])ccc2N2CCOCC2)C1 (stereo not given) | . | . | . | . | 83 | 81
O=C(Nc1ccc(F)cc1)N(Cc1cccs1)Cc1cc2cc3c(cc2[nH]c1=O)OCO3 | . | . | . | . | 55 | .
COc1ccc(C(=O)N/C(=C\c2cn(S(=O)(=O)N(C)C)c3ccccc23)C(=O)NC(C)C)cc1 | . | . | . | . | 65 | .
NC(=S)n1[nH]c(-c2ccc([N+](=O)[O-])cc2)c(N=Nc2ccc(Cl)cc2)c1=O | 68 | . | / | / | 66 | 40
O=C(COC(=O)CC1CC2CCC1C2)Nc1cc([N+](=O)[O-])ccc1F (stereo not given) | . | . | . | . | 80 | 87
O=C(/C=C/c1cc([N+](=O)[O-])ccc1OC(F)F)NCc1ccc(F)cc1 | . | . | . | . | 72 | 86
CC(=O)N1N=C(c2ccccc2)CC1c1cccc([N+](=O)[O-])c1 (stereo not given) | . | . | . | . | . | /
CCOC(=O)C1=CC[C@H]2c3c(c4ccccc4n3C)C(=O)C1N2C(=O)OC(C)(C)C | . | . | / | . | 63 | 46
COc1ccc(-c2cnc(C(O)c3ccc(C(C)(C)C)cc3)[nH]2)cc1 (stereo not given) | . | / | / | / | . | /
O=C1NC(=O)C(CC(=O)N(Cc2ccco2)C2(C(=O)NC3CCCC3)CCCCC2)N1 (stereo not given) | . | . | . | . | . | /
CCCn1nnnc1NCc1ccccc1OCC | . | . | . | . | . | /
Cc1ccc(C)c(Cn2nnc3c(=O)[nH]c(C4CCN(C(=O)c5ccco5)CC4)nc32)c1 | . | . | . | . | . | /
Cn1ncc2c(Nc3cccc(Cl)c3)nc(Nc3cccc(Cl)c3)nc21 | . | . | . | . | 57 | .
Cn1c(NCCc2ccncc2)nc2cc(-c3ccsc3)sc2c1=O | . | / | / | / | . | /
COc1ccc(C(=O)NNC(=O)Cc2ccc(-c3ccccc3)cc2)cc1OC | . | . | . | . | . | /
SMILES | NadD inh | ATG4B inhibitor | Calb FLC | SUMO Mot1 rescue | FAS-TE inh | FAS-TE inh conf
O=C1C=C(c2ccc(Cl)c(C(F)(F)F)c2)C[C@@H](c2ccc3c(c2)OCO3)C1 | . | . | / | . | 75 | 58
COc1ccc(N2CCN(S(=O)(=O)c3c(C)nc4sccn4c3=O)CC2)cc1 | . | . | . | . | . | /
O=C(Nc1cccc(NC(=O)c2cccnc2)c1)c1ccccc1 | . | . | . | . | . | /
Cc1csc(CNC(=O)C2CCC(=O)N(CCc3cccc(F)c3)C2)n1 (stereo not given) | . | . | . | . | . | /
CN(CC(=O)Nc1ccc(Cl)c(C(F)(F)F)c1)C(=O)C1CC(=O)N(c2ccc3c(c2)OCCO3)C1 (stereo not given) | . | / | / | / | 54 | 27
CC(=O)c1ccc(N(C(=O)c2ccco2)C(C(=O)NC2CCCC2)c2ccc(N3CCOCC3)cc2)cc1 (stereo not given) | . | . | . | . | 55 | 52
O=C(NC12CC3CC(CC(C3)C1)C2)c1cc([N+](=O)[O-])ccc1Cl | . | . | . | . | 59.3 | .
O=C(O)c1ccc(-n2nnnc2SCc2cccc(Br)c2)cc1 | . | . | . | . | . | /
CSc1ncccc1C(=O)N(C)CC(=O)Nc1cccc(F)c1 | . | . | . | . | . | /
COc1ccc(C(=O)NC(=S)NNC(=O)c2ccccc2O)cc1 | . | . | . | . | . | /
C/C(=N\NC(=S)NCc1ccccc1)c1ccc(C)o1 | . | . | . | . | . | /
CC1CCCC(C)N1C(=O)COC(=O)c1cc([N+](=O)[O-])ccc1N1CCOCC1 (stereo not given) | . | . | . | . | 63 | 74
CCC(NC(=O)c1ccc([N+](=O)[O-])cc1[N+](=O)[O-])c1ccccc1 (stereo not given) | . | . | . | . | . | /
O=C(CC1C[C@H](C(=O)N2CCOCC2)[C@@]2(CCC3CCCC3)c3[nH]c4ccccc4c3CCN2C1=O)NCc1cccc(C(F)(F)F)c1 (stereo not given in full) | . | . | / | / | 60.9 | 33.6
Cc1nn(CCC(=O)O)c2nc(-c3cccnc3)cc(C(F)(F)F)c12 | . | . | . | . | . | /
COc1ccc(CNC(=O)CC2C[C@H](C(=O)N3CCOCC3)[C@@]3(CCC4CCCC4)c4[nH]c5ccccc5c4CCN3C2=O)cc1OC (stereo not given in full) | . | . | / | . | 77.2 | 87.9
COc1ccc(-c2cc(C(=O)Nc3cc(S(=O)(=O)N4CCOCC4)ccc3N3CCOCC3)c3ccccc3n2)cc1 | . | . | . | . | 82 | .
Cn1nccc1C(=O)N1CCN(c2ccccc2Cl)CC1 | . | . | . | . | . | /
Cn1cc(CC(=O)NCc2ccc(F)cc2)c2ccccc21 | . | . | . | . | . | /
O=C(Nc1ccc(F)cc1)c1nc(S(=O)(=O)Cc2ccccc2)ncc1Cl | . | . | . | . | 57 | 58
C#Cc1ccc([C@@H]2C=C(C(=O)NCc3ccccc3)O[C@H](OCC)[C@H]2CCCO)cc1 | . | . | . | . | . | /
O=C(O)c1cc([N+](=O)[O-])ccc1NCCCc1ccccc1 | . | . | / | . | . | /
Cc1c(Br)c([N+](=O)[O-])nn1CC(=O)Nc1ccc(Cc2ccncc2)cc1 | . | . | . | . | 68 | 64
